# Source: PubChem BioAssay AID602293 (National Center for Advancing Translational Sciences (NCATS), 2012)
# Among all 1,300 compounds or so, about 30 (2%) were called active. Not shown: some 10% with an inconclusive outcome. Shown is part of a subset that was picked to be rich in actives. A number with no mark means an inactive call. Calls come from the whole dose curve; as a rule, active = well fitted inhibition curve with a large enough effect; inconclusive = small, poorly fitted or top-dose-only effect; inactive = flat fitted curve, though single readings scatter.
# Assay: qHTS for antagonists of the Thyroid Stimulation Hormone Receptor: Hit Validation in HTRF Activity in a Luteinizing Hormone Receptor Cell Line
# Conditions: LHR-expressing cell line, cAMP HTRF, antagonist mode; series mostly up to 58 µM; activity change, negative = inhibition: at the top concentration
# Description: The thyroid-stimulating hormone receptor (TSHR) is a member of the 7 trans-membrane-spanning receptor (7TMR) family of cell surface receptors. TSHR-mediated hyperthyroidism is important in thyroid pathology. The development of small molecule antagonists of TSHR may lead to therapeutic approaches for TSHR-mediated hyperthyroidism caused by constitutively activating mutations or stimulating auto-antibodies associated with Graves' disease. Graves' disease is the leading cause of hyperthyroidism and is caused by autoantibodies that stimulate TSHR (TsAbs) causing thyroid growth and unregulated overproduction of thyroid hormones and existing treatments have liabilities (agranulocytosis). In addition, TSHRs are known to be expressed in multiple extrathyroidal tissues including bone, brain, kidney, testis, fat and cells of the immune system but the role of the TSHR in these tissues is not clear. Therefore, TSHR antagonists/inverse agonists could be used as probes of extrathyroidal TSHR function. Finally, TSHR inverse agonists, which are a subclass of antagonists that inhibit agonist-independent (or basal or constitutive) TSHR signaling, could be used to inhibit TSH-independent signaling in patients with recurrent or metastatic thyroid cancer who are receiving thyroid hormone to suppress TSH.
# In collaboration between scientist from the NCGC and the NIDDK, a miniaturized HTRF high-throughput screen was developed. It's a cell based assay, where an anti cAMP antibody contains a fluorescent cryptate tag (excitation 337 nm; emission 620 nm) and the acceptor is cAMP-d2 (excitation 620 nm; emission 665 nm). When antibody and cAMP-d2 interact and are excited by a 337 nm light, a FRET occurs resulting in emission at 665 nm. The assay is competition between cAMP-d2 and cAMP (from the cell lysate). The homogeneous protocol allows for one step dispense after stimulation that is automation friendly. In order to confirm specificity of the compounds to the TSHR, a confirmatory assay was conducted on a similar family member, the Luteinizing Hormone (LH) receptor, transfected into a HEK 293 cell line, using an orthogonal detection technology to measure cAMP stimulation: antibody-based Homogeneous Time Resolved Fluorescence (HTRF).
# NIH Chemical Genomics Center [NCGC]
# NIH Molecular Libraries Probe Centers Network [MLPCN]
# Assay Provider: Marvin Gershengorn, NIDDK
# Homogeneous Time Resolved Fluorescence (HTRF) cAMP Assay. HEK 293 cells stably transfected with a vector containing the LH receptor and maintained under hygromycin selection were obtained from the laboratory of Dr. Marvin Gershengorn. Compounds were assayed using a HTRF cAMP detection kit (Cisbio) on the LH receptor transfected cell line. Briefly, 750 cells were plated in 2.5 ul/well of complete media (DMEM containing 10 % FCS, and 100 uM RO 20-1724) in 1536 well solid bottom white plates and 23 nl/well compound in DMSO solution or controls was added. Following 30 minute incubation at room temperature, 2.5 ul/well of labeled d2 cAMP and 2.5 ul/well of anti-cAMP antibody (both diluted 1:20 in lysis buffer) were added to each well using a flying reagent dispenser (Aurora Discovery, San Diego) . Plates were measured using the Envision plate reader (PerkinElmer, Boston, MA) with excitation at 330 nm and emissions of 615 nm and 660 nm.
# % is set by controls: 0 for no effect and ±100 for the full control effect; potency is the fitted concentration of half-maximal effect.
Structure (SMILES),Potency,"activity change, negative = inhibition [%]"
O=C(C1CCN(c2nc3ccc(Br)cc3s2)CC1)N1CCC2(CC1)OCCO2,–,-2.84
Oc1ccc(-[n+]2c(-c3ccccc3)cc(-c3ccccc3)cc2-c2ccccc2)cc1,39.8 µM (active),–
COc1ccc(-[n+]2c(-c3ccccc3)cc(-c3ccc(C)cc3)cc2-c2ccccc2)cc1,–,-4.98
COC(=O)C1=C(c2ccc(-c3ccccc3)c(F)c2)C[C@@H]2CC[C@H]1N2C(=O)NCC1CC1,–,-6.08
CN(C)CC1Oc2ccccc2OC1(O)c1ccccc1 (stereo not given),–,-2.31
C[C@H]1O[C@@H](OC2CC[C@]3(C=O)[C@H]4CC[C@]5(C)[C@@H](C6=CC(=O)OC6)CC[C@]5(O)[C@@H]4CC[C@]3(O)C2)CC2OC(C)(C)OC21 (stereo not given in full),–,-0.216
CC(=O)c1ccc2c(c1)C1C(Cl)C(Sc3ccccc3[N+](=O)[O-])CC1C(C(=O)O)N2 (stereo not given),–,-4.58
OCC[n+]1c2ccccc2nc2ccc(N3CCOCC3)cc21,–,-8.16
C[C@]12CC[C@H]3C(CCC4(O)CC(O)CC[C@]34C=O)C1=CC[C@H]2c1ccc(=O)oc1 (stereo not given in full),–,-4.69
COc1cc2c(cc1/C=C/[N+](=O)[O-])OCO2,–,-4.92
COC(=O)C1=C(c2ccc(-c3ccccc3)c(F)c2)C[C@@H]2CC[C@H]1N2C(=O)N1CCOCC1,–,-5.52
Cc1ccc(-c2cc(-c3ccccc3)cc(-c3ccccc3)[n+]2-c2ccccc2)cc1,42.6 µM (active),–
N#CC(C#N)=NNc1ccc(-n2ccc(C(F)(F)F)n2)cc1,–,-4.9
Cc1ccc(C[n+]2c(-c3ccc(C)cc3)cc(-c3ccc(C)cc3)cc2-c2ccc(C)cc2)cc1,37.9 µM (active),–
COC(=O)C1=C(c2ccc(OC(F)(F)F)cc2)C[C@@H]2CC[C@H]1N2C(=O)N1CCC(C)CC1,–,-4.89
